# Assay results published in PubChem BioAssay (NCI).
# The panel holds about 83,000 compounds, 20% with a hit somewhere; the sample as a whole holds those more often.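 Testing used 96-well plates and a 48-hour single-concentration exposure. Example: -40 means 40% of the starting cells died.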 Unmarked numbers belong to inactive results. Active and inactive are the calls of the source. Rule for the calls: active = growth percent below 10; inactive = the rest.
# System: TK-10 renal
# Assay: NCI-60 one-dose screen, 48 h (100 = growth as untreated, 0 = no growth, -100 = all killed)
# Conditions: 10 µM unless noted
row,SMILES,growth
1,Cc1nc2ccc(Cl)cc2n1C,97.2%
2,C=C1CC[C@@H]2[C@@](C)(CCC[C@]2(C)C(=O)O)[C@@H]1CC[C@H](CO)CCO,99.4%
3,O=C(NCc1cccnc1)c1ccc([N+](=O)[O-])o1,-30.5% (active)
4,COc1ccc(NS(=O)(=O)c2ccc(-c3cnc(C4CC4)o3)cc2)cc1,79.8%
5,NC1=NC(c2ccccc2OS(=O)(=O)c2ccc(Br)cc2)n2c(nc3ccccc32)N1 (stereo not drawn),99%
6,O=C(Nc1ccccc1)Oc1cccc2cccnc12,104%
7,CCC12CCC3c4ccc(O)cc4CCC3C1CC(O)C2O (stereo not drawn),85.3%
8,Cc1ccc(S(=O)(=O)N2CCc3ccc(O)c4c3C2Cc2ccc3c(c2-4)OCO3)cc1 (stereo not drawn),32.6%
9,COC(=O)c1c2c(c(C)[n+]([O-])c1C)C(=O)C=C(NCc1cccc(OC)c1)C2=O,4.5% (active)
10,O=C(c1cnn2c1NC(c1ccc(F)cc1)C2)N1CCCCC1 (stereo not drawn),105%
11,O=C1NC(=O)C2(CCCC2C(=O)O)N1 (stereo not drawn),106%
12,CON=C1C[C@]2(C[C@@H]3C[C@@H](C/C=C(\C)C[C@@H](C)/C=C/C=C4\CO[C@@H]5[C@H](O)C(C)=C[C@@H](C(=O)O3)[C@]45O)O2)O[C@H](/C(C)=C/C(C)C)[C@H]1C,81.9%
13,COc1cc(/C=C/C(=O)C(=Cc2ccc(F)c(F)c2)C(=O)/C=C/c2ccc(O)c(OC)c2)ccc1O,35.5%
14,CCOC(=O)c1[nH]c2cc(Cl)ccc2c1[C@@H](C(=O)NC(C)(C)C)N(CC)C(=O)CCCCC#Cc1cccc2c1CN(C1CCC(=O)NC1=O)C2=O (stereo partly drawn),34.3%
15,O=C1/C(=C/c2ccccc2F)CNC/C1=C\c1ccccc1F,-4.87% (active)
16,COc1cc(C2C3=C(COC3=O)N(CCO)c3cc4c(cc32)OCO4)cc(OC)c1O (stereo not drawn),61.8%
17,CCCCCCCC/C=C\CCCCCCCCOc1cccc(CC(=O)NCC[N+]2(C)CCOCC2)c1,75.1%
18,COc1ccccc1CNCCCCCCCCCCCCN1C(=O)c2ccc3c4c(ccc(c24)C1=O)C(=O)N(CCCCCCCCCCCCNCc1ccccc1OC)C3=O,-46.7% (active)
19,CC(C)NCC(O)COc1ccc(CCOCC2CC2)cc1 (stereo not drawn),111%
20,Clc1ccc(C2=NN(c3ccccc3)[C@H](c3cn(-c4ccccc4)nc3-c3ccccc3)C2)cc1,114%

# System: ACHN renal
# Assay: as above
# Conditions: 10 µM unless noted
row,SMILES,growth
1,CC(C)OC1=C(Cl)C(=O)c2ccccc2C1=O,98.5%
2,CS(=O)(=O)Nc1cccc(C(=O)NCc2ccc(N3CCOCC3)cc2)c1,115%
3,COc1ccc(S(=O)(=O)ON=C2C=C(C)C(=O)C(C)=C2)cc1,46%
4,CCOC(=O)c1c(Cl)c2c(n1Cc1cc(OC)cc(OC)c1)-c1oncc1CCC2,48.3%
5,NC(=S)N/N=C1\c2ccccc2-c2c(F)c(F)c(F)c(F)c21,65.7%
6,COCCOC1=C(Cl)C(=O)c2ccccc2C1=O,23.7%
7,O=C1C(OCCOc2ccccc2)=C(OCCOc2ccccc2)C(=O)c2ccccc21,73.5%
8,N#Cc1c(O)c2c(c(O)c1C#N)C(=O)c1ccccc1C2=O,56.2%
9,COc1cc(/C=C/C(=O)CC(=O)/C=C/c2cc(Br)c(OC)c(OC)c2)cc(Br)c1OC,109%
10,CCN1CCN(c2ccc(Nc3ncc4ccc5ncn(C(C)C)c5c4n3)nc2)CC1,2.84% (active)
11,Nc1nc2c(s1)CCc1c-2c(Br)n(Cc2ccccc2)c1Br,19.4%
12,O=c1onc(-c2ccccc2)c2ccccc12,112%
13,CCCCCn1c(=N)n(CC(O)COc2cccc(C)c2)c2ccccc21 (stereo not drawn),10.7%
14,COc1ccc(-c2nn(-c3ccc(NC(=O)c4ccc(Cl)c(Cl)c4)cc3)cc2-c2ccncc2)cc1Cl,52.6%
15,CCC(C)Oc1cc(/C=N/NC(=O)c2cnn3c2NC(c2ccccc2)C3)ccc1OC (stereo not drawn),40.7%
16,COc1cccc(OC)c1OC(=O)c1ccccc1,107%
17,C=C[C@H]1C[C@@H]2C[C@@H]3[C@H]4C/C=C\C(=O)NCCCC5NC(=O)C(=C(O)/C=C/[C@@H]4CC(=O)[C@H]3[C@@H]2[C@H]1C)C5=O (stereo partly drawn),-93.3% (active)
18,Cc1nc2ccc(Cl)cc2n1C,102%
19,C=C1CC[C@@H]2[C@@](C)(CCC[C@]2(C)C(=O)O)[C@@H]1CC[C@H](CO)CCO,106%

row,SMILES,growth
1,Fc1c[c-]c(-c2ccccn2)c(F)c1.Fc1c[c-]c(-c2ccccn2)c(F)c1.[Cl][Pt+].[Cl][Pt+].c1ccc([PH+](C[PH+](c2ccccc2)c2ccccc2)c2ccccc2)cc1,89.3%
2,O=C(NCc1cccnc1)c1ccc([N+](=O)[O-])o1,34.5%
3,COc1ccc(NS(=O)(=O)c2ccc(-c3cnc(C4CC4)o3)cc2)cc1,80.6%
4,NC1=NC(c2ccccc2OS(=O)(=O)c2ccc(Br)cc2)n2c(nc3ccccc32)N1 (stereo not drawn),94.5%
5,O=C(Nc1ccccc1)Oc1cccc2cccnc12,84.7%
6,CCC12CCC3c4ccc(O)cc4CCC3C1CC(O)C2O (stereo not drawn),103%
7,Cc1ccc(S(=O)(=O)N2CCc3ccc(O)c4c3C2Cc2ccc3c(c2-4)OCO3)cc1 (stereo not drawn),44.9%
8,COC(=O)c1c2c(c(C)[n+]([O-])c1C)C(=O)C=C(NCc1cccc(OC)c1)C2=O,-81.5% (active)
9,O=C(c1cnn2c1NC(c1ccc(F)cc1)C2)N1CCCCC1 (stereo not drawn),102%
10,O=C1NC(=O)C2(CCCC2C(=O)O)N1 (stereo not drawn),99.5%
11,CON=C1C[C@]2(C[C@@H]3C[C@@H](C/C=C(\C)C[C@@H](C)/C=C/C=C4\CO[C@@H]5[C@H](O)C(C)=C[C@@H](C(=O)O3)[C@]45O)O2)O[C@H](/C(C)=C/C(C)C)[C@H]1C,44.3%
12,COc1cc(/C=C/C(=O)C(=Cc2ccc(F)c(F)c2)C(=O)/C=C/c2ccc(O)c(OC)c2)ccc1O,27.3%
13,CCOC(=O)c1[nH]c2cc(Cl)ccc2c1[C@@H](C(=O)NC(C)(C)C)N(CC)C(=O)CCCCC#Cc1cccc2c1CN(C1CCC(=O)NC1=O)C2=O (stereo partly drawn),13%
14,O=C1/C(=C/c2ccccc2F)CNC/C1=C\c1ccccc1F,-48.9% (active)
15,COc1cc(C2C3=C(COC3=O)N(CCO)c3cc4c(cc32)OCO4)cc(OC)c1O (stereo not drawn),37.9%
16,CCCCCCCC/C=C\CCCCCCCCOc1cccc(CC(=O)NCC[N+]2(C)CCOCC2)c1,94%
17,COc1ccccc1CNCCCCCCCCCCCCN1C(=O)c2ccc3c4c(ccc(c24)C1=O)C(=O)N(CCCCCCCCCCCCNCc1ccccc1OC)C3=O,78.4%
18,CC(C)NCC(O)COc1ccc(CCOCC2CC2)cc1 (stereo not drawn),109%
19,Clc1ccc(C2=NN(c3ccccc3)[C@H](c3cn(-c4ccccc4)nc3-c3ccccc3)C2)cc1,103%
